Hit rate of the full screen: of about 310,000 compounds, about 14,000 (4.5%) showed an effect of 50% or more. Effects have a minus sign here. Shown is part of a subset that was picked to be rich in strong results.
molecular target: human ether-à-go-go-related gene (hERG) potassium channel (human, UniProt Q12809); experiment: primary screen, population patch clamp on CHO cells stably expressing hERG; higher = less effect of the substance
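Also: peak tail current of the secondary pulse compared with the same well before compound.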

Sequence of human ether-à-go-go-related gene (hERG) potassium channel (Q12809 whole entry, looked up): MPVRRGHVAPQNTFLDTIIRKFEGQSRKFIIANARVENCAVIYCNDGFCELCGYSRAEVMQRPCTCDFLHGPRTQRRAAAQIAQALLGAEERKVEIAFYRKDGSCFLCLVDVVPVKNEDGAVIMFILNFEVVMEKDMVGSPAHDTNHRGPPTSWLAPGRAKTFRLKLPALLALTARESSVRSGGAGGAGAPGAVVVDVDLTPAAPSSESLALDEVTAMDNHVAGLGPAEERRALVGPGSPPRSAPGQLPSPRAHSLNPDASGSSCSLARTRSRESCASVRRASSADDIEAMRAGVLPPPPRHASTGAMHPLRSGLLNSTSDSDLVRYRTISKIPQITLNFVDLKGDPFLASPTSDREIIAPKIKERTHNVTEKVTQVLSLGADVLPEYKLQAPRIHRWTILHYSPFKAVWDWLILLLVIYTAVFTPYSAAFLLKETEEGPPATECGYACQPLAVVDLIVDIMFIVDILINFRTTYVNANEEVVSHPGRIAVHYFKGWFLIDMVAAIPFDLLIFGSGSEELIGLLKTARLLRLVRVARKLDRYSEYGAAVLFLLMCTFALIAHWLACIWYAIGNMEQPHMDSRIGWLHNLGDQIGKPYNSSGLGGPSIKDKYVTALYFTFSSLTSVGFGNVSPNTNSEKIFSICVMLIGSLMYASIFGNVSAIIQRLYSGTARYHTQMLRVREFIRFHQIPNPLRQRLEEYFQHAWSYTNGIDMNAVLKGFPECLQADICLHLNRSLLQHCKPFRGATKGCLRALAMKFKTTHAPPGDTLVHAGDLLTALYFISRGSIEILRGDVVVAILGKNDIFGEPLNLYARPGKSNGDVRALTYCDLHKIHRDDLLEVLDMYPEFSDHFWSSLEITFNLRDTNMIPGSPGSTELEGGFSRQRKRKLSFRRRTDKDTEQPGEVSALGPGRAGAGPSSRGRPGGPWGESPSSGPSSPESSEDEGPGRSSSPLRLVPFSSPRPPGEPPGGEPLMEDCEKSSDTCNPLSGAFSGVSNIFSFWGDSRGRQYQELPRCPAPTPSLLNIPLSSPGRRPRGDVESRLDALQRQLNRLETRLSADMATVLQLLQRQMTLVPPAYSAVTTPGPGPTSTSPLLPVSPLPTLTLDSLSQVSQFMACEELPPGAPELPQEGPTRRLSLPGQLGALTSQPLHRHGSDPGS

| SMILES | hERG current change (%, negative = inhibition) at 10uM |
| --- | --- |
| CC(C)(C)SCCNC(=O)c1ccc(Cl)c(S(=O)(=O)N2CCOCC2)c1 | -6.74% |
| CCN1CCN(C(=S)Nc2cc(C(=O)OC)ccc2C(=O)OC)CC1 | 16.9% |
| COc1ccc(C(CCN2CCCC2)c2c(OC)cc(OC)c3c(-c4ccccc4)cc(=O)oc23)cc1 (centres unmarked) | -52.7% |
| Cc1ccc(C(c2cc(Cl)c3cccnc3c2O)N2CCN(C)CC2)cc1 (centres unmarked) | -9.97% |
| CCOc1ccccc1NC(=O)NCc1ccccc1 | 0.101% |
| CN(CC(=O)NCCc1ccc(F)cc1)Cc1ccccc1 | -2.73% |
| CN(Cc1cccs1)C(=O)c1cc(S(=O)(=O)N2CCOCC2)ccc1N1CCCC1 | -27.1% |
| O=C(NCC(c1ccco1)N1CCc2ccccc21)c1ccc([N+](=O)[O-])cc1 (centres unmarked) | -18.3% |
| Cc1cc(NCCCn2ccnc2)n2nc(C)c(-c3ccccc3)c2n1 | -72.8% |
| Cc1ccc(S(=O)(=O)NCC(=O)N(CC(=O)NCc2ccco2)Cc2ccc(F)cc2)cc1 | 5.19% |
| O=C(NCCCN1CCCC1=O)Nc1ccc(Cl)cc1 | 2.13% |
| O=C(COC(=O)c1ccccc1)Nc1cccc(S(=O)(=O)N2CCOCC2)c1 | -26.5% |
| O=C(c1cc(COc2cccc(C(F)(F)F)c2)on1)N1CCC(Oc2cccnc2)CC1 | -64.1% |
| O=C(c1cc(COc2ccc(F)cc2Cl)on1)N1CCN(C2CCCCC2)C(=O)C1 | -67.9% |
| COc1ccc(/C=N/NC(=O)c2ccncc2)cc1CN1CCOCC1 | 3.71% |
| COc1ccc2c(c1)cc1n2CCN=C1NCCO.Cl | -10.2% |
| O=c1ccc2ccccc2n1Cc1cccc(F)c1 | 9.61% |
| COC(=O)c1cc(C(=O)N2CCN(C(=O)c3ccco3)CC2)cc([N+](=O)[O-])c1 | -66.7% |
| Cc1ccc(C(=O)CSc2nnc(-c3cccnc3)n2N)cc1 | -15.2% |
| Cc1ccc(C)c(S(=O)(=O)N2CCN(C(=O)CCC(=O)NCc3ccc(Cl)cc3)CC2)c1 | -65.1% |
| O=C(CS(=O)(=O)c1c[nH]c2ccccc12)NC1CCCCC1 | -8.19% |
| CCN1CCN(C2CCCCC2NS(=O)(=O)c2ccccc2)CC1 (centres unmarked) | 11.7% |
| CCOC(=O)c1sc(NC(=O)COc2ccc3c(c2)OCO3)nc1C | 7.47% |
| N#Cc1ccccc1NC(=O)CN1CCN(c2ccccn2)CC1 | -29.8% |
| COc1ccc(-c2cc(=O)oc3c(C)c(OC(C)C(=O)N4C[C@H]5C[C@@H](C4)c4cccc(=O)n4C5)ccc23)cc1 (some centres unmarked) | -47.2% |
| Cc1cc(NC(=O)/C=C/c2cccc(Cl)c2)n(-c2nc3ccccc3[nH]2)n1 | -1.83% |
| CCOc1ccccc1C1CC(c2ccccc2)Nc2nc(N)nn21.Cl (centres unmarked) | -11.9% |

| SMILES | hERG current change (%, negative = inhibition) at 10uM |
| --- | --- |
| COc1ccc(C2=Nn3c(nnc3-c3ccccn3)SC2)cc1 | -34.3% |
| COc1cc(O)c(C(CC(=O)N2CCCC(C)C2)c2ccc3c(c2)OCO3)c(OC)c1 (centres unmarked) | -5.66% |
| Cc1ccccc1OCc1nnc(SCC(=O)O)n1-c1ccccc1 | 14.4% |
| COCc1cc(CN2CCCC(C(=O)Nc3ccc(-c4ccco4)cc3)C2)ccc1OC (centres unmarked) | -7.12% |
| CSc1ncccc1C(=O)OCC(=O)N(CC(C)C)C1CCS(=O)(=O)C1 (centres unmarked) | -0.0479% |
| C[C@@H](C(=O)NC1CCN(Cc2ccccc2)CC1)N1C(=O)N2CCc3c([nH]c4ccccc34)[C@@]2(C)C1=O | -77.8% |
| CN1CCN(c2nc3c(c(=O)[nH]c(=O)n3C)n2CCSc2nnnn2-c2ccccc2)CC1 | -17% |
| CC(=O)c1ccc(N2CCN(C(=O)[C@H](C)NC(=O)c3ccccc3Cl)CC2)cc1 | -9.57% |
| COc1cc(C(CCN2CCOCC2)c2c(OC)cc(OC)c3c(C)cc(=O)oc23)cc(OC)c1OC (centres unmarked) | -79.3% |
| CCCN(CCC)S(=O)(=O)c1ccc(N2CCCC2=O)c([N+](=O)[O-])c1 | -19.3% |
| CCCCN(C)C1CCN(C(=S)Nc2cccc(SC)c2)CC1 | -59.8% |
| CCN(CC)S(=O)(=O)c1cccc(-c2nnc(SCc3nnc(-c4cccs4)o3)n2N)c1 | -44.3% |
| COC(=O)c1ccc(C2c3[nH]c4ccccc4c3C[C@H]3C(=O)N(C4CCN(Cc5ccccc5)CC4)CC(=O)N23)cc1 (some centres unmarked) | -10% |
| Cc1cc(C(=O)NNC(=O)CCCOc2ccccc2)c(C)o1 | 0.675% |
| CCCNC(=O)c1ccc(N2CCC3(CC2)CC(c2cccc(Br)c2)=NO3)c(NC(=O)c2c(Cl)cccc2Cl)c1 | 5.92% |
| CC(C)n1nc(C(=O)N2CCN(S(=O)(=O)c3cccs3)CC2)c2ccccc2c1=O | -28.7% |
| COc1cc(SC)ccc1C(=O)N1CCCCCC1 | 17.3% |
| O=C(CSc1nc(-c2ccco2)cc(C(F)(F)F)n1)N1CCSCC1 | -19.9% |
| COc1cc(/C=C/c2nc3ccccc3c(=O)[nH]2)cc(Br)c1O | 30.6% |
| CCOc1ccc(-n2c(SCC(=O)OC)nc3sc4c(c3c2=O)CCN(C)C4)cc1 | -0.924% |
| C#CCNC(=O)C1=C[C@@H](c2cn(C(C)=O)c3ccccc23)C[C@@H](OCCCCO)O1 | -40.1% |
| Cc1cccc(CCN(Cc2cc3cccc(C)c3[nH]c2=O)C(=O)N2CCOCC2)c1 | -29.4% |
| CNCCCOc1ccc(C)cc1Br.O=C(O)C(=O)O | -10.9% |
| O=C(N/C(=C\c1ccccc1)C(=O)N1CCOCC1)c1ccc(Br)o1 | 3.18% |
| COc1ccc(OC)c(C2(O)CSC(=Nc3cccnc3)N2Cc2ccco2)c1 (centres unmarked) | -16.3% |
| CN1CCN(C2CCCCC2NS(=O)(=O)c2ccc(Cl)cc2)CC1 (centres unmarked) | -29.8% |
| COc1ccc(C(=O)CSc2nnc(CN3CCCC3)n2-c2ccc(F)cc2)c(OC)c1 | -23% |

| SMILES | hERG current change (%, negative = inhibition) at 10uM |
| --- | --- |
| N#CC1=CN(Cc2ccccc2)C=C(/C=N/Nc2ccccc2)C1 | -5.72% |
| O=[N+]([O-])c1ccc(-c2nnc(-c3ccccc3)c(NCCCO)n2)cc1 | -67.3% |
| O=C(CCc1ccccc1)Nc1ncc([N+](=O)[O-])s1 | 2.96% |
| Cc1ccc(S(=O)(=O)N2CCC(C(=O)NCc3ccccc3Cl)CC2)cc1 | -4.47% |
| COCCN(Cc1cc2c(C)cc(C)cc2nc1Cl)C(=O)c1ccccc1F | 44.3% |
| CCCC(C)C(=O)Nc1nc(C)c(-c2csc(Nc3ccccc3OC)n2)s1 (centres unmarked) | 14.5% |
| COc1ccc(CCNC(=O)c2cc3c(=O)n4ccccc4nc3n(CC3CCCO3)c2=N)cc1OC (centres unmarked) | -78.4% |
| COc1cc(/C=N/N2CCN(c3ccc(Cl)cc3)CC2)cc(OC)c1OC(C)=O | 9.63% |
| CCn1c(-c2ccco2)n[nH]c1=S | 12% |
| Cc1nn(C)c(C)c1S(=O)(=O)N(CC(=O)NCCCN1CC(C)CC(C)C1)c1ccc(C(C)C)cc1 (centres unmarked) | -66.4% |
| CC(=O)N(CCCCN1C(=O)c2ccccc2C1=O)c1ccc(C)cc1 | -34.5% |
| CCOC(=O)C1(Cc2cccc(F)c2)CCN(C2CCOCC2)CC1 | -63.5% |
| CSc1ccc(C#N)cc1NC(=O)c1ccccc1 | -36.5% |
| Cc1ccc(C(=O)N2CCN=C2SCc2ccc([N+](=O)[O-])cc2)cc1 | -70.5% |
| Cn1c(N2CCCC2)nc2c1c(=O)n(Cc1cccc(F)c1)c(=O)n2C | -19.6% |
| COc1cccc(C(=O)C2CCCN(Cc3cccn3-c3ccccn3)C2)c1 (centres unmarked) | -76.5% |
| COc1ccc([N+](=O)[O-])cc1NC(=O)CCN1CCN(C)CC1 | 16.3% |
| COc1ccc(NC(=O)CC2(CC(=O)O)CCCC2)cn1 | 16.7% |
| COc1ccc(CN2CCN(Cc3cc4ccccc4o3)CC2CCO)cc1C (centres unmarked) | -40.4% |
| O=C(CN1c2ccccc2Sc2ccccc21)NNC(=O)Nc1cccc(Cl)c1 | 2.84% |
| CCCSc1cc(=O)n(-c2ccccc2)nc1C(=O)O | 15.7% |
| Br.O=C(CN1CCSC1=NCc1ccccc1)c1ccc(Cl)cc1 | -53.9% |
| O=C(COC(=O)c1cc([N+](=O)[O-])ccc1NCCO)Nc1ccc2c(c1)OCO2 | 5.75% |
| CC1CCCC(C)N1CCCNC(=O)CCn1c(=O)c2cccn2c2cccnc21 (centres unmarked) | 16.7% |
| CCOc1cccc(C(=O)NC(=S)Nc2ccc(N3CCCC3)cc2)c1 | 10.8% |
| CN(CC(=O)N1CCN(c2ccccn2)CC1)S(=O)(=O)c1ccccc1 | -12.8% |
